According to PubChem BioAssay AID1835 (Johns Hopkins Ion Channel Center, 2009):
Among all 2,400 compounds or so, about 750 (31%) were called active. This is one part of the list. Unmarked numbers belong to inactive results.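 The calls were made as follows: active = median signal gain over dofetilide-blocked control wells reaching their mean plus 3 SD, so readout 1 at least 0; inactive = the rest.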

These compounds were tested against Voltage-gated inwardly rectifying potassium channel KCNH2 (Homo sapiens) (UniProt Q12809) (assay: hERG protection against dofetilide inhibition, confirmation, cell-based, thallium flux, duplicate retest, dofetilide IC70 (AID 1835)). Conditions: hERG cell line, FluxOR thallium flux, dofetilide-blocked; at 10 µM; stronger effect = higher value.
Sequence of Voltage-gated inwardly rectifying potassium channel KCNH2 (Homo sapiens) (Q12809 whole entry, looked up): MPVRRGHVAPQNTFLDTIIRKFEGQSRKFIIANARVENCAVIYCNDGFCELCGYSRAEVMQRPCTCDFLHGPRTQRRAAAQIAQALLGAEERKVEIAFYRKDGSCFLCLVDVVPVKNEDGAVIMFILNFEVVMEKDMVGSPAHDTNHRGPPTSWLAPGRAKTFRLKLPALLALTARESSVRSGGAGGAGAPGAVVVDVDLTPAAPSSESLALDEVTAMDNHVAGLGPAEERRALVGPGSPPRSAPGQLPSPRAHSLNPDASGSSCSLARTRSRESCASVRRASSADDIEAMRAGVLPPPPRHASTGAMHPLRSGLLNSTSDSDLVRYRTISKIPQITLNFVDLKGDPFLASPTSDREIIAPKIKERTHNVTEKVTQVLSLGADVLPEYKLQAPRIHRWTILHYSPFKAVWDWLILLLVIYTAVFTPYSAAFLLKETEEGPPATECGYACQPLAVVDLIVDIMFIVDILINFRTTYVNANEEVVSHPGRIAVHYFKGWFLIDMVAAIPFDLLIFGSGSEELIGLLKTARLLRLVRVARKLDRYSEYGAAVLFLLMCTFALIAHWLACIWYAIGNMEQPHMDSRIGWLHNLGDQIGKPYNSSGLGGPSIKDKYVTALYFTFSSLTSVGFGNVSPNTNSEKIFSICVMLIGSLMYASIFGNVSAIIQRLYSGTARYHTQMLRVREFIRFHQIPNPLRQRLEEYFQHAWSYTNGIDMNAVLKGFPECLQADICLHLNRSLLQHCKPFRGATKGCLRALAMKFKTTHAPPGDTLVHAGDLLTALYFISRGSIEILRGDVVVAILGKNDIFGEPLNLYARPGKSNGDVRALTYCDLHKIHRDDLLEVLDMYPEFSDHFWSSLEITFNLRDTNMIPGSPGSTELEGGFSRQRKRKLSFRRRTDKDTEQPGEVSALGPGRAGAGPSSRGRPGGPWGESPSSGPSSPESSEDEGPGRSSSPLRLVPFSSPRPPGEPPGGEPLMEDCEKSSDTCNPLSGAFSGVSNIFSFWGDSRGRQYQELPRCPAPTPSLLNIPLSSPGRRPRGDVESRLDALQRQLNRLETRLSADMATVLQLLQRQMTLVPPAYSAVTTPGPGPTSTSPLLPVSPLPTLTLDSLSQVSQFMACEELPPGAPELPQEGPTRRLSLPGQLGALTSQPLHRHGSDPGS
For `CCOC(=O)CP(=O)(c1ccccc1)c1ccccc1`, the activity increase over dofetilide control, less the hit threshold was -9%. In the case of `CCC1(c2ccc(Cl)cc2)NC(=S)N(c2ccc(C)cc2)N1` (configuration not stated), the activity increase over dofetilide control, less the hit threshold is reported as 66% (active). `CCOC(=O)C1CCN(C(=O)COC(=O)c2nn(C)c(=O)c3ccccc23)CC1` showed an activity increase over dofetilide control, less the hit threshold of -23%. For `C=CCN(c1ccccc1)S(=O)(=O)c1cccc(C(=O)Nc2nnc(SCC)s2)c1`, the activity increase over dofetilide control, less the hit threshold was -4%. With `Cc1nc2n(n1)CC(O)CS2` (configuration not stated) the activity increase over dofetilide control, less the hit threshold was -14%. `Cc1cc(C)n2nc(SCC(=O)NC3CCCCC3C)nc2n1` (configuration not stated) gave an activity increase over dofetilide control, less the hit threshold of -19%. `O=C(NC(=S)Nc1cccc([N+](=O)[O-])c1)c1ccco1` gave an activity increase over dofetilide control, less the hit threshold of -16%. In the case of `Cc1csc(NC(=S)NC(=O)c2ccccc2)n1`, the activity increase over dofetilide control, less the hit threshold is reported as 10% (active). `CC1(C)CC2(CCO1)C(Nc1ccccc1)=NC(=S)N2CC(N)=O` (configuration not stated) gave an activity increase over dofetilide control, less the hit threshold of -15%. For `COc1cc(NC(=O)c2ccccc2OCc2ccccc2)cc(OC)c1OC`, the activity increase over dofetilide control, less the hit threshold was -16%. `Cc1cc(NC(=O)CCCn2cnc([N+](=O)[O-])n2)no1` showed an activity increase over dofetilide control, less the hit threshold of -9%. `Cc1cc(O)c(/C=N/OCc2ccc(Cl)cc2Cl)c(=O)o1` showed an activity increase over dofetilide control, less the hit threshold of -4%. For `Oc1oc(-c2cccc3ccccc23)nc1/C=N/c1nccs1`, the activity increase over dofetilide control, less the hit threshold was 4% (active). Work on `CCC1(C(=O)O)NC(c2cc(OC)ccc2O)C2C(=O)N(Cc3ccccc3)C(=O)C21` (configuration not stated) yielded an activity increase over dofetilide control, less the hit threshold of -18%. For `COC(=O)CSc1nc(N2CCCCC2)c2c(c1C#N)CCCC2`, the activity increase over dofetilide control, less the hit threshold was 5% (active). `CCC(=O)Nc1nnc(-c2ccccn2)o1` gave an activity increase over dofetilide control, less the hit threshold of -17%. For `Cc1ccc(C)c(NC(=S)c2nc3ccccc3s2)c1`, the activity increase over dofetilide control, less the hit threshold was -10%. For `Cc1nnc(NC(=O)C2CCCN(S(=O)(=O)c3ccccc3C(F)(F)F)C2)s1` (configuration not stated), the activity increase over dofetilide control, less the hit threshold was 4% (active). `COc1ccc2nc(/N=C/c3c(C)[nH]n(-c4ccc(C)cc4)c3=O)sc2c1` was tested, and the activity increase over dofetilide control, less the hit threshold was 62% (active). For `CCc1cc(=O)[nH]c(SCc2ccc(C)cc2)n1`, the activity increase over dofetilide control, less the hit threshold was -11%. Work on `Cc1ccc(C(C)C)cc1S(=O)(=O)NC1CC(C)(C)NC(C)(C)C1` yielded an activity increase over dofetilide control, less the hit threshold of -15%. For `Cn1nnnc1SCC(=O)Nc1ccccn1`, the activity increase over dofetilide control, less the hit threshold was 4% (active). With `CC(C)C(=O)Nc1ccc(NC(=O)CCc2ccccc2)cn1` the activity increase over dofetilide control, less the hit threshold was -14%. In the case of `Cc1c(C(=O)NN2CCN(C)CC2)cccc1[N+](=O)[O-]`, the activity increase over dofetilide control, less the hit threshold is reported as -16%. `O=C1C=C(c2ccccc2)OC(=O)C1C(=O)c1ccccc1` (configuration not stated) showed an activity increase over dofetilide control, less the hit threshold of -4%. `Cc1cc(S(=O)(=O)Nc2ccc(C(=O)N3CCN(C(=O)c4ccco4)CC3)cc2)ccc1F` gave an activity increase over dofetilide control, less the hit threshold of -13%. In the case of `O=C(NCC1CCCCC1)c1cccnc1Cl`, the activity increase over dofetilide control, less the hit threshold is reported as -14%. `CC1(C)Cc2c(sc3[nH]c(=S)n(Cc4ccccc4)c(=O)c23)CO1` was tested, and the activity increase over dofetilide control, less the hit threshold was -10%. In the case of `CC(C)n1c(=S)[nH]c2scc(-c3cccs3)c2c1=O`, the activity increase over dofetilide control, less the hit threshold is reported as 79% (active). `C=CCn1c(N2CCCCCC2)nc2c1c(=O)n(C)c(=O)n2C` showed an activity increase over dofetilide control, less the hit threshold of -7%.
